Assay [1] concerns the target T1, Aspartate--tRNA(Asp/Asn) ligase (Mycobacterium tuberculosis (strain ATCC 25618 / H37Rv)) (UniProt P9WFW3). Further: in the data most compounds retested in dose-response had high values.
T1 sequence (whole entry): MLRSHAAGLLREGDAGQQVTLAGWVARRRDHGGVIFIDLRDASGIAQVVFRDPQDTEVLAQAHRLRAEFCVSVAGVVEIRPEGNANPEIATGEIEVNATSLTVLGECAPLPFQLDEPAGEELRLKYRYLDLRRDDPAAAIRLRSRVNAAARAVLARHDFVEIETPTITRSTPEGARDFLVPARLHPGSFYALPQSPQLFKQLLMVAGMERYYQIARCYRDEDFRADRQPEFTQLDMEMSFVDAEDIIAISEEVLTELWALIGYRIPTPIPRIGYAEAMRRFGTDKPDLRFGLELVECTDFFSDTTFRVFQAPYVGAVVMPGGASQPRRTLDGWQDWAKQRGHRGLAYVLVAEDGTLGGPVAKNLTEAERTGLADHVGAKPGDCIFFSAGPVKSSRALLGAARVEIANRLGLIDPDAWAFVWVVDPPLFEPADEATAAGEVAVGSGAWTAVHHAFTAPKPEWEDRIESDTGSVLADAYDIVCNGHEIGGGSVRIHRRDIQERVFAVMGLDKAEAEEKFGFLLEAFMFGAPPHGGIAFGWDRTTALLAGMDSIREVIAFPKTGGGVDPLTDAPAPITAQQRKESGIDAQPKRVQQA
Description: Assay for Asp RNA synthetase-1 from Mycobacterium tuberculosis. The format is functional. The settings on record: 30 µM. Further details: scale not given: direction of the effect not stated beside the values.

Assay [2] concerns the target Shiga toxin 2 (Escherichia coli O157:H7) (UniProt P09385+P09386). Description: E. coli 0.157:H7 Shiga Toxin SOP - stx2 screening assay. The settings on record: 30 µM. Further details: scale not given: direction of the effect not stated beside the values. The format is functional.

This is an account of results in ChEMBL document CHEMBL3988442, “University of Dundee, Small-Polar-MMV Screening Library” (2021).

On to `Cc1nnc(CN2CCC(N(C)Cc3nnc(C4CC4)n3C)C2)o1` (centres undefined), for which the Percent Effect was -1.43% in assay [1] and 18.5% in assay [2].

With `COc1ccc(NC(=O)NC(C)c2nc[nH]n2)cc1` (centres undefined), the results for the Percent Effect in assay [1] and in assay [2] were -1.71% and 5.29%, respectively.

In the case of `CCOc1cc(/C=C/c2ncc(C(=O)O)s2)ccc1O`, the Percent Effect is 0.568% in assay [1] and -21.4% in assay [2].

For the molecule `CCOC(CC)C(=O)NCCC(=O)N1CCN(c2ncccn2)CC1` (centres undefined), the values for the Percent Effect in assay [1] and in assay [2] were 1.17% and -0.0687%, respectively.

As for `Cc1nc(N2CCCC2)nc2c1CCN(Cc1ccco1)CC2`, the Percent Effect is 8.76% in assay [1] and -55.7% in assay [2].

Regarding `Cc1noc(C)c1CN1CC[C@H]2OCC[C@@H](C(=O)NCC3CC3)[C@@H]2C1`, the figures for the Percent Effect in assay [1] and in assay [2] were -1.49% and -13.8%, respectively.

As for `Cc1nc(-c2nnc[nH]2)sc1C(=O)N(Cc1cccnc1)C1CC1`, the Percent Effect in assay [1] is -2.72%; in assay [2], 7.27%.

For the molecule `COc1ccc(-n2ccc(C(=O)NCCN3CCCCC3C)n2)cc1` (centres undefined), the Percent Effect was 4.6% in assay [1] and -18.1% in assay [2].

On to `CC(=O)NCCC1CCCCN1S(=O)(=O)c1cccc(C#N)c1` (centres undefined), for which the Percent Effect in assay [1] is -1.28%; in assay [2] it was -30%.

As to `Cc1nc(Nc2ncccn2)cc(C2CCCN2CC(C)C)n1` (centres undefined), the Percent Effect was -0.75% in assay [1] and 13.5% in assay [2].

Consider `Cc1nc(C)n(C2CCCN(C(=O)c3sccc3C3CC3)C2)n1` (centres undefined), for which the Percent Effect was -3.11% in assay [1] and 10.4% in assay [2].

As to `CN(C)C(=O)CN1C(=O)CCC12CCN(Cc1ccc(F)cc1)CC2`, the values for the Percent Effect in assay [1] and in assay [2] were 1.43% and -5.2%, respectively.

With `CCC(CC)c1cc(CNC(=O)N2CCOCC2CC)on1` (centres undefined), the Percent Effect in assay [1] is -2.19%; in assay [2], 9.7%.

`CCC1CN(C(=O)c2ccccc2N2CCCC2)CCN1C(C)C` (centres undefined): the Percent Effect was -4.91% in assay [1] and 12.2% in assay [2].

`CN(C)Cc1ccnc(C2CCCN2Cc2ccncc2)n1` (centres undefined): the Percent Effect in assay [1] was -3.02%; in assay [2], -14.5%.

As to `CS(=O)(=O)c1ccc(OCCNCc2cccc(F)c2)cc1`, the Percent Effect in assay [1] was -5.13%; in assay [2] it was -38.6%.

Regarding `CCN(CC)CC1CN(CCc2ccccc2)Cc2nccn2C1` (centres undefined), the Percent Effect in assay [1] was -4.79%; in assay [2] it was 4.72%.
